According to PubChem BioAssay AID1159580 (chemical genetic matrix, 2015):
Hit rate of the full screen: of about 5,500 compounds, about 2,000 (36%) were called active. Another 18% or so got no clear call; they are omitted. No stated cut-off is given here; in the data, active means normalized growth mostly below about 0.91 (no sharp cut-off); inconclusive means no clear call, values can overlap the other calls; inactive means mostly above about 0.92. The list shows a part of the results.

Assay: chemical genetic growth profiling, strain panel (AID 1159580);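 further: tested at 20 µM; growth read once vehicle control cultures reached saturation at 30 °C; 1 = growth at the plate median or of vehicle wells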
Settings: growth OD
[1] = S. cerevisiae deletion strains, locus YAL013W, strain DEP1, stronger effect = lower value
[2] = S. cerevisiae deletion strains, locus YBR229C, strain ROT2, stronger effect = lower value
[3] = S. cerevisiae deletion strains, locus YDL101C, strain DUN1, stronger effect = lower value
[4] = S. cerevisiae deletion strains, locus YDR150W, strain NUM1, stronger effect = lower value
[5] = S. cerevisiae deletion strains, locus YEL061C, strain CIN8, stronger effect = lower value
[6] = S. cerevisiae deletion strains, locus YGR078C, strain PAC10, stronger effect = lower value
[7] = S. cerevisiae deletion strains, locus YHR030C, strain SLT2, stronger effect = lower value
[8] = S. cerevisiae deletion strains, locus YJR043C, strain POL32, stronger effect = lower value
[9] = S. cerevisiae deletion strains, locus YJR075W, strain HOC1, stronger effect = lower value
[10] = S. cerevisiae deletion strains, locus YLR039C, strain RIC1, stronger effect = lower value
[11] = S. cerevisiae deletion strains, locus YLR262C, strain YPT6, stronger effect = lower value
[12] = S. cerevisiae deletion strains, locus YMR263W, strain SAP30, stronger effect = lower value
[13] = S. cerevisiae deletion strains, locus YMR307W, strain GAS1, stronger effect = lower value
[14] = S. cerevisiae deletion strains, locus YNL153C, strain GIM3, stronger effect = lower value
[15] = S. cerevisiae deletion strains, locus YNL322C, strain KRE1, stronger effect = lower value
[16] = S. cerevisiae deletion strains, locus YOL006C, strain TOP1, stronger effect = lower value
[17] = S. cerevisiae deletion strains, locus YPL055C, strain LGE1, stronger effect = lower value
[18] = S. cerevisiae deletion strains, locus YPL241C, strain CIN2, stronger effect = lower value

Measured: normalized growth

CCCCCCC(C)OC(=O)COc1cc(Cl)c(Cl)cc1Cl (stereo not drawn)
inactive: [1] 0.994 | S. cerevisiae deletion strains, locus YBR021W, strain FUR4, stronger effect = lower value 0.985 | [2] 1 | S. cerevisiae deletion strains, locus YCL029C, strain bik1, stronger effect = lower value 0.992 | S. cerevisiae deletion strains, locus YDL035C, strain GPR1, stronger effect = lower value 1 | S. cerevisiae deletion strains, locus YDL074C, strain BRE1, stronger effect = lower value 1 | [3] 1 | S. cerevisiae deletion strains, locus YDL134C, strain PPH21, stronger effect = lower value 1.01 | S. cerevisiae deletion strains, locus YDL185W, strain tfp1, stronger effect = lower value 0.995 | S. cerevisiae deletion strains, locus YDL192W, strain arf1, stronger effect = lower value 0.995 | S. cerevisiae deletion strains, locus YDR101C, strain arx1, stronger effect = lower value 0.993 | [4] 1 | S. cerevisiae deletion strains, locus YDR162C, strain NBP2, stronger effect = lower value 0.964 | S. cerevisiae deletion strains, locus YDR318W, strain mcm21, stronger effect = lower value 0.989 | S. cerevisiae deletion strains, locus YDR388W, stronger effect = lower value 0.992 | S. cerevisiae deletion strains, locus YDR502C, strain sam2, stronger effect = lower value 0.997 | [5] 1 | S. cerevisiae deletion strains, locus YER110C, stronger effect = lower value 0.993 | S. cerevisiae deletion strains, locus YER155C, strain BEM2, stronger effect = lower value 0.984 | S. cerevisiae deletion strains, locus YER167W, strain BCK2, stronger effect = lower value 0.995 | S. cerevisiae deletion strains, locus YGL078C, strain dbp3, stronger effect = lower value 0.985 | S. cerevisiae deletion strains, locus YGL086W, strain mad1, stronger effect = lower value 0.988 | S. cerevisiae deletion strains, locus YGL248W, strain PDE1, stronger effect = lower value 0.993 | [6] 0.995 | S. cerevisiae deletion strains, locus YGR135W, strain pre9, stronger effect = lower value 0.994 | S. cerevisiae deletion strains, locus YGR229C, strain SMI1, stronger effect = lower value 0.952 | S. cerevisiae deletion strains, locus YGR252W, strain gcn5, stronger effect = lower value 0.99 | [7] 0.978 | S. cerevisiae deletion strains, locus YHR079C, strain IRE1 (second series), stronger effect = lower value 0.986 | S. cerevisiae deletion strains, locus YHR094C, strain hxt1, stronger effect = lower value 0.983 | S. cerevisiae deletion strains, locus YHR129C, strain ARP1, stronger effect = lower value 1 | S. cerevisiae deletion strains, locus YHR200W, strain rpn10, stronger effect = lower value 0.987 | S. cerevisiae deletion strains, locus YIL066C, strain RNR3, stronger effect = lower value 0.975 | S. cerevisiae deletion strains, locus YIL073C, strain SPO22, stronger effect = lower value 0.948 | S. cerevisiae deletion strains, locus YIL125W, strain kgd1, stronger effect = lower value 0.988 | S. cerevisiae deletion strains, locus YIR030C, strain dcg1, stronger effect = lower value 0.983 | S. cerevisiae deletion strains, locus YJL095W, strain BCK1, stronger effect = lower value 0.997 | S. cerevisiae deletion strains, locus YJL134W, strain LCB3, stronger effect = lower value 1.01 | S. cerevisiae deletion strains, locus YJL168C, strain set2, stronger effect = lower value 0.988 | S. cerevisiae deletion strains, locus YJL187C, strain SWE1 (second series), stronger effect = lower value 0.997 | [8] 0.988 | [9] 1.01 | S. cerevisiae deletion strains, locus YKL009W, strain mrt4, stronger effect = lower value 1 | S. cerevisiae deletion strains, locus YKL068W, stronger effect = lower value 0.989 | S. cerevisiae deletion strains, locus YKL085W, strain MDH1 (second series), stronger effect = lower value 0.986 | S. cerevisiae deletion strains, locus YKL085W, strain MDH1, stronger effect = lower value 0.986 | S. cerevisiae deletion strains, locus YKL190W, strain CNB1, stronger effect = lower value 1 | S. cerevisiae deletion strains, locus YKR001C, strain vps1, stronger effect = lower value 0.996 | [10] 0.95 | S. cerevisiae deletion strains, locus YLR058C, strain SHM2, stronger effect = lower value 0.999 | S. cerevisiae deletion strains, locus YLR102C, strain apc9, stronger effect = lower value 0.998 | [11] 0.946 | S. cerevisiae deletion strains, locus YLR268W, strain sec22, stronger effect = lower value 0.99 | S. cerevisiae deletion strains, locus YLR330W, strain CHS5, stronger effect = lower value 1 | S. cerevisiae deletion strains, locus YLR342W, strain FKS1 (second series), stronger effect = lower value 1.05 | S. cerevisiae deletion strains, locus YLR371W, strain rom2, stronger effect = lower value 0.993 | S. cerevisiae deletion strains, locus YLR418C, strain cdc73, stronger effect = lower value 0.947 | S. cerevisiae deletion strains, locus YML016C, strain PPZ1, stronger effect = lower value 1.01 | S. cerevisiae deletion strains, locus YML032C, strain rad52, stronger effect = lower value 0.994 | S. cerevisiae deletion strains, locus YML124C, strain tub3, stronger effect = lower value 0.985 | S. cerevisiae deletion strains, locus YMR078C, strain ctf18, stronger effect = lower value 0.989 | S. cerevisiae deletion strains, locus YMR223W, strain ubp8, stronger effect = lower value 0.99 | [12] 1.01 | [13] 0.86 | S. cerevisiae deletion strains, locus YNL067W, strain RPL9B, stronger effect = lower value 0.994 | S. cerevisiae deletion strains, locus YNL128W, strain TEP1, stronger effect = lower value 0.995 | [14] 0.996 | S. cerevisiae deletion strains, locus YNL233W, strain BNI4, stronger effect = lower value 0.996 | S. cerevisiae deletion strains, locus YNL250W, strain rad50, stronger effect = lower value 0.982 | S. cerevisiae deletion strains, locus YNL271C, strain bni1, stronger effect = lower value 0.997 | S. cerevisiae deletion strains, locus YNL298W, strain CLA4, stronger effect = lower value 0.991 | S. cerevisiae deletion strains, locus YNL307C, strain MCK1, stronger effect = lower value 0.973 | [15] 1 | S. cerevisiae deletion strains, locus YNR052C, strain pop2, stronger effect = lower value 0.993 | [16] 0.963 | S. cerevisiae deletion strains, locus YOL012C, strain htz1 1.39 | S. cerevisiae deletion strains, locus YOL147C, strain pex11, stronger effect = lower value 0.984 | S. cerevisiae deletion strains, locus YOR061W, strain CKA2, stronger effect = lower value 1 | S. cerevisiae deletion strains, locus YOR069W, strain VPS5, stronger effect = lower value 1 | S. cerevisiae deletion strains, locus YOR136W, strain idh2, stronger effect = lower value 0.986 | S. cerevisiae deletion strains, locus YOR144C, strain elg1, stronger effect = lower value 0.986 | S. cerevisiae deletion strains, locus YOR184W, strain ser1, stronger effect = lower value 0.992 | S. cerevisiae deletion strains, locus YOR316C, strain cot1, stronger effect = lower value 0.994 | [17] 0.999 | [18] 0.999 | S. cerevisiae deletion strains, locus YPR119W, strain clb2, stronger effect = lower value 0.982 | S. cerevisiae deletion strains, locus YPR141C, strain kar3, stronger effect = lower value 0.997 | S. cerevisiae deletion strains, locus YPR163C, strain tif3, stronger effect = lower value 0.985 | S. cerevisiae deletion strains, locus YPR167C, strain met16, stronger effect = lower value 0.992 | S. cerevisiae deletion strains, strain wtn01, stronger effect = lower value 0.983 | S. cerevisiae strains, strain wild type, stronger effect = lower value 0.999

OC1(c2ccc(F)cc2)Cc2ccccc2C2=NCCN21 (stereo not drawn)
inactive: [1] 0.99 | [2] 0.987 | [3] 0.997 | [4] 0.932 | [5] 0.993 | [6] 0.98 | [7] 0.903 | S. cerevisiae deletion strains, locus YHR087W, strain rtc3, stronger effect = lower value 0.987 | S. cerevisiae deletion strains, locus YJL187C, strain SWE1, stronger effect = lower value 1.01 | [8] 1 | [9] 0.961 | [10] 0.975 | S. cerevisiae deletion strains, locus YLR058C, strain SHM2 (second series), stronger effect = lower value 0.983 | S. cerevisiae deletion strains, locus YLR085C, strain ARP6, stronger effect = lower value 0.954 | [11] 0.968 | S. cerevisiae deletion strains, locus YML094W, strain GIM5, stronger effect = lower value 0.982 | S. cerevisiae deletion strains, locus YMR219W, strain ESC1, stronger effect = lower value 0.998 | [12] 0.894 | [13] 0.925 | [14] 0.985 | S. cerevisiae deletion strains, locus YNL298W, strain CLA4 (second series), stronger effect = lower value 0.986 | [15] 0.992 | S. cerevisiae deletion strains, locus YNR030W, strain Alg12, stronger effect = lower value 0.98 | [16] 0.93 | [17] 0.866 | [18] 0.986 | S. cerevisiae deletion strains, locus YPR135W, strain CTF4, stronger effect = lower value 0.915
